Values joined by “and” are separate entries in the source; they are usually repeats but may differ in a detail not shown here. Identical values can stand only once. Records with an inconclusive call do not appear. A call without a number means that no potency is given here. A structure can be active in one record and inactive in another. Active and inactive are the calls of the source. The call rests on the fitted dose curve.
Experiment: qHTS assay to identify small molecule agonists of the hypoxia (HIF-1) signaling pathway - cell viability counter screen (AID 1224844); further: nearly all actives have a fitted effect of over 50% in size
Conditions: HRE-bla ME-180 viability, CellTiter-Glo luminescence, 17 h; series mostly up to 76.8 µM
Procedure, shortened: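 Cells (HRE-bla ME-180, 2,000 per well) sat 5 hrs at 37C, got compound for 17 hrs, were read for CCF4-AM FRET, and were finally lysed with CellTiter-Glo for a 30 min room-temperature luminescence read.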
Potency means the concentration at half of the fitted maximal effect.

| SMILES | Potency |
| --- | --- |
| CCCCCC[n+]1ccccc1 | inactive |
| Nc1ccc(Cl)cc1 | inactive |
| CCCCCCCCCCCCCCCCn1cc[n+](C)c1 | inactive and 49.4 µM (active) and 31 µM (active) |
| CN(C)[C@@H]1C(=O)C(C(N)=O)=C(O)[C@@]2(O)C(=O)C3=C(O)c4c(O)cccc4[C@@](C)(O)[C@H]3[C@H](O)[C@@H]12 | inactive |
| CC(=O)[O][Hg][c]1ccccc1 | 154 nM (active) and 1.74 µM (active) and 2.68 µM (active) |
| Cc1cc(-c2ccc(N)c(C)c2)ccc1N | inactive |
| N#CS | inactive |
| CCCCCCn1cc[n+](C)c1 | inactive |
| CCCCCCCCCCn1cc[n+](C)c1 | inactive |
| CCCCCCCCn1cc[n+](C)c1 | inactive |
| C=CCOC(Cn1ccnc1)c1ccc(Cl)cc1Cl (stereo not given) | 39 µM (active) and inactive |
| Cc1cc(Cl)ccc1OCC(=O)O | inactive |
| CCCn1cc[n+](C)c1 | inactive |
| CC(Cl)(Cl)C(=O)O | inactive |
| CCCC[n+]1cccc(C)c1 | inactive |
| CCCC[n+]1ccc(C)cc1 | inactive and 38.7 µM (active) |
| O=P1(N(CCCl)CCCl)NCCCO1 (stereo not given) | inactive |
| CC[n+]1ccccc1 | inactive |
| Nc1ccc(-c2ccc(N)c(Cl)c2)cc1Cl | inactive |
| Nc1ccccc1 | inactive |
| Nc1ccc(-c2ccc(N)cc2)cc1 | inactive |
| O=C(O)c1ccccc1O | inactive |
| CCCC[n+]1ccccc1C | inactive |
| O=C(O)COc1ccc(Cl)cc1Cl | inactive |
| CCCC[N+]1(C)CCCC1 | inactive |
